Over roughly 68,000 sequences, “fluorescence intensity (a.u.)” has its median near 9,100; the highest 2% begin near 16,000. Many of the other results were omitted from the sample, so the highest values are more common in it than they were.

Sequence of OsWRKY34 (Q0JBA9 entry or part of it): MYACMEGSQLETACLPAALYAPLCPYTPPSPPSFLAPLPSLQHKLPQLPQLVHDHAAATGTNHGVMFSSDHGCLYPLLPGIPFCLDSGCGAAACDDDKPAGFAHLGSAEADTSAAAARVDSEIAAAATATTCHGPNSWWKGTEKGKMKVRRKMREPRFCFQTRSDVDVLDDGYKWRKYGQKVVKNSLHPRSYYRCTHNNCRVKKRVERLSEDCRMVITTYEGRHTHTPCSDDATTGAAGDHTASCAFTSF

For the assay, the target named is OsWRKY34 (Oryza sativa, UniProt Q0JBA9 1-250). The assay can be described thus: protein-binding microarray (RPBM); PBS, 2% BSA, 51.3 ng/ul salmon testes DNA, 50 uM zinc acetate, 200 nM TF, 25 C, 1 h; high values mean tight binding. The note with it: protein: recombinant; tags: N-terminal polyhistidine and DsRed monomer fusion (pET32a); label: CyDye5-dUTP incorporated in the synthesized complementary strand; 3' TTTTT single-stranded linker to array surface; dsDNA, one strand shown. The gist of the method:
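Using Ni–NTA, transcription factors fused N-terminally to polyhistidine and DsRed were purified after expression in E. coli BL21-CodonPlus. These were incubated at 200 nM with a blocked, double-stranded custom Agilent array for 1 h at 25 °C in a buffer containing 50 µM zinc acetate, and the array was washed. The binding signal is per-feature fluorescence intensity (arbitrary units) on an Axon 4000B scanner.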
Turning to “ACTCCTCTGCATGCTTTTTTTTTCCCTTCAGTTTCAGTTGCGGAGTCACCTAGTGCAG”, the binding signal is 11200 fluorescence intensity (a.u.).

“ATTCGAGATCAGCTTTCTCTTCTATTTTGCTACTAGTTCTCGGAGTCACCTAGTGCAG”: the binding signal is 13000 fluorescence intensity (a.u.).

In the case of “CTTATTTCTTTTCCAGTTAGGCATATATTATCTGTTTTCTCGGAGTCACCTAGTGCAG”, the binding signal was 8700 fluorescence intensity (a.u.).

In the case of “CTACTTTACCAGCTCATCTATCACATCTTAACTGTATTTTCGGAGTCACCTAGTGCAG”, the binding signal is 10300 fluorescence intensity (a.u.). Then “GCGCTACTTCGCTCGACCACCCGCCCGCCTTCCACTGCCACGGAGTCACCTAGTGCAG”, with 8550 fluorescence intensity (a.u.); and “GGGCGCGATGGGTTGGGGTGTGTTTCCGTGGATTGATGACCGGAGTCACCTAGTGCAG”, with 21100 fluorescence intensity (a.u.); and “CTGCTCTAACTGAAGTGCCAGGTGACTTGCTTGGTTGGTTCGGAGTCACCTAGTGCAG”, with 18300 fluorescence intensity (a.u.).

Consider “TCGTTTCAAAATACTTGACACCGTTGACTTTTTAGTACGTCGGAGTCACCTAGTGCAG”, for which the binding signal was 23300 fluorescence intensity (a.u.).

On to “GTTCTTGGTTCCTGCATTTCTTTTCTTTTTTGCCTTTGTTCGGAGTCACCTAGTGCAG”, for which the binding signal was 11300 fluorescence intensity (a.u.).

Regarding “TTTTTGGGTTGGGTTGGGGACGCGCTGTTTCGACGTGGGGCGGAGTCACCTAGTGCAG”, the binding signal is 19000 fluorescence intensity (a.u.).

Take “TCACGTTCAACGTTTGACTGTTCGTCTTATTTAAAATTTTCGGAGTCACCTAGTGCAG”: the binding signal was 8400 fluorescence intensity (a.u.). As for “CAACATCTTCTTTAGTTGCTCACACTTTTTCTTAGAATCACGGAGTCACCTAGTGCAG”, the binding signal is 8340 fluorescence intensity (a.u.). Next, “TAGGTGGTGTTTGGTTTATGGATCAGGTGGGTTGGGTTGGCGGAGTCACCTAGTGCAG”: 8740 fluorescence intensity (a.u.); “CATGTGTGGTGAGCATATTTGTTTGTACTGTTGTATTTTACGGAGTCACCTAGTGCAG”: 9560 fluorescence intensity (a.u.). On to “CCTCTCTGATTCGTCACCGCCACCGCCGCGTCGTCCCGCGCGGAGTCACCTAGTGCAG”, for which the binding signal is 9730 fluorescence intensity (a.u.). Next, “AATATTTCCCTTTCCAATGTTCAGTCAGCCCATCAGACCGCGGAGTCACCTAGTGCAG”: 8110 fluorescence intensity (a.u.). On to “TTTACCTCTCTGCCGGCCTTTGCACGCTTGTAGCCCACCACGGAGTCACCTAGTGCAG”, for which the binding signal was 9670 fluorescence intensity (a.u.). For the sequence “TTACACTGTTCATGTCTCACGTTTGACCGTTCGTTTTATTCGGAGTCACCTAGTGCAG”, the binding signal was 16400 fluorescence intensity (a.u.). Then “GGAGGAGTACGACGGGGTGGGAGCGGCGGTGGGTGGGATGCGGAGTCACCTAGTGCAG”, with 11500 fluorescence intensity (a.u.). Then “CATATTATAAATCATTTGACTTTTTTCATATTCAAAATTTCGGAGTCACCTAGTGCAG”, with 9090 fluorescence intensity (a.u.).

As to “GCATGTGTTCGTTATGTGTGGTTGGAGATTTTCTCCCACACGGAGTCACCTAGTGCAG”, the binding signal was 8470 fluorescence intensity (a.u.).

Consider “GTCGGGGAGGTCGGGGTCAGGGAGGTCGGGGCCGGTGATGCGGAGTCACCTAGTGCAG”, for which the binding signal was 18900 fluorescence intensity (a.u.). Next, “ATGAGTTCCCAACCGCCACTTACATTAAGTACCACACTCCCGGAGTCACCTAGTGCAG”: 8660 fluorescence intensity (a.u.); “GTATTCCTACTTGAACTCTTCTTTTACTTTATTTTTCTAACGGAGTCACCTAGTGCAG”: 10600 fluorescence intensity (a.u.); “AAAATTTTATTTTTCATGTGTGGCTTATTGTCCTTTTTTGCGGAGTCACCTAGTGCAG”: 9470 fluorescence intensity (a.u.).

For “ATACTACCTCCGTTTTTTAATAGATGACGTCGTTGACTTTCGGAGTCACCTAGTGCAG”, the binding signal is 14600 fluorescence intensity (a.u.). “CTCTGTTGGTTTCTTGCGGTTTTGATTATTTGTTTGTGGTCGGAGTCACCTAGTGCAG”: the binding signal is 11900 fluorescence intensity (a.u.). Then “TCTCTTCCGGTCGGAAGCTTGCTTTCCTTTTCTTCTTCTTCGGAGTCACCTAGTGCAG”, with 8360 fluorescence intensity (a.u.); and “TTCATCCCCTAACCCTTTCTTTGTTCATCTTGTTCTTCCTCGGAGTCACCTAGTGCAG”, with 9970 fluorescence intensity (a.u.). Next, “GGTGGCGGTTGCGGGTGGAGGGCCGCGGCGGTGCGACGAACGGAGTCACCTAGTGCAG”: 8480 fluorescence intensity (a.u.); “GCTCGCCCGTCTTTCGCTCTGCCCGCAGCCCGCCGCCGCTCGGAGTCACCTAGTGCAG”: 14000 fluorescence intensity (a.u.).

Turning to “GGACCACCCTGCCGCGGACATCACCCATCTCGTCATCTCCCGGAGTCACCTAGTGCAG”, the binding signal was 9570 fluorescence intensity (a.u.). Then “GACACCGTTGACTTTTTAGCACATGTTTGACCGCTCATCTCGGAGTCACCTAGTGCAG”, with 32800 fluorescence intensity (a.u.); and “GTTCGTTCGCCCTGCTGCTTCTCCCGCCGCATCCATCCCGCGGAGTCACCTAGTGCAG”, with 9640 fluorescence intensity (a.u.).

Take “TTTTCCAAACTTCCAACTTTCTATCACATCAAACCTTTCACGGAGTCACCTAGTGCAG”: the binding signal is 8100 fluorescence intensity (a.u.). For “TAATACACTAGCCCCAATGTTTGTTTGCCTAATCTACTCTCGGAGTCACCTAGTGCAG”, the binding signal is 9080 fluorescence intensity (a.u.). Then “AGTAAGAGATCTCAAATTGATATGGGTTCTTGTTTTATATCGGAGTCACCTAGTGCAG”, with 8150 fluorescence intensity (a.u.); and “CTCTTCATTTTTTTAATAGATAGCGTCGTTGACTTTTGAACGGAGTCACCTAGTGCAG”, with 14800 fluorescence intensity (a.u.); and “AATGTATGACACCGTTGACTTCTTGACCAACGTTTAACCACGGAGTCACCTAGTGCAG”, with 18700 fluorescence intensity (a.u.).

With “ACCTCTGTTTTTAATAGATGACGTGTCGTTGACTTTTTATCGGAGTCACCTAGTGCAG”, the binding signal was 13300 fluorescence intensity (a.u.). Then “TAACACCGTTGACTTTTTAGCTCATGTTTGACCATTCGTCCGGAGTCACCTAGTGCAG”, with 27400 fluorescence intensity (a.u.). As for “TTAACTTTTTAGTACGTGTTTGACCATTCGTATTATTCAACGGAGTCACCTAGTGCAG”, the binding signal is 9020 fluorescence intensity (a.u.). Next, “TGTTTGACACCGTTGACTTTTTAGTCGTGTTTGACCATTCCGGAGTCACCTAGTGCAG”: 24400 fluorescence intensity (a.u.); “GTTTGACACCGTGGACTTTTTTAAATATGTTTGACCATTCCGGAGTCACCTAGTGCAG”: 11800 fluorescence intensity (a.u.); “CATCGTTGAACTTTATCGTGCCCTTCACACCATTCCGTCGCGGAGTCACCTAGTGCAG”: 8130 fluorescence intensity (a.u.). Next, “GACACCGTTGACTTTTTAAGTACGTGTTTGACCATTCGTCCGGAGTCACCTAGTGCAG”: 43700 fluorescence intensity (a.u.).

(Values after article PMC7819943, “Rice protein-binding microarrays: a tool to detect cis-acting elements near promoter regions in rice”.)
